CYP2C9 activ: human CYP2C9 activators, primary screen, biochemical, luminescence; 96,000 compounds, 1.4% hits; Cytochrome P450 2C9 (Homo sapiens), P11712; activation factor at 5 µM; AID 1024, 2008; recombinant CYP2C9, luciferin-H conversion; hits give high values; factor 1 = untreated enzyme, 0 = blocked;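 active = activation factor of 2 or more for CYP2C9 at a 5 µM dose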
CD11b adhes inh: inhibitors of CD11b/CD18 adhesion to fibrinogen, primary screen, K562 cells, luminescence. Integrin beta-2 (Homo sapiens) + Integrin alpha-M (Homo sapiens), P05107+P11215. ATPlite luminescence; Mn2+ added to activate the integrin. inhibition, % at 10 µM. 93,000 compounds, 0.54% hits. AID 1497, 2009;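 active = primary inhibition of 50% or more at 10 µM, then 40% or more on retest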
CD11b adhes enh: enhancers of CD11b/CD18 adhesion to fibrinogen, primary screen, K562 cells, luminescence; 93,000 compounds, 0.07% hits; AID 1499, 2009; activation, % at 10 µM; ATPlite luminescence;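 active = 10 µM primary screen giving 50% or more activity, confirmed by 40% or more on retest at that dose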
CYP2C9 inhib: blockers of cytochrome P450 2C9 activity – biochemical, luminescence, ADME assay, primary screen; inhibition, % at 5 µM; P11712; 96,000 compounds, 20% hits; AID 777, 2007; CYP2C9 Supersomes, luciferin-H conversion;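 active = blocking of liver enzyme CYP2C9 beyond about 50% at 5 µM, limit read from the data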
CYP2C19 inh: blockers of cytochrome P450 2C19 activity – biochemical, luminescence, ADME assay, primary screen; P33261; CYP2C19 Supersomes, luciferin-H EGE luminescence, 30 min; inhibition, % at 5 µM; 96,000 compounds, 21% hits;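 active = CYP2C19 inhibition above a set limit at 5 µM in the primary screen, cut at about 50% in these data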
CYP2C19 act: human CYP2C19 activators, primary screen, biochemical, luminescence | Cytochrome P450 2C19 (Homo sapiens), P33261 | recombinant CYP2C19, luciferin-H EGE luminescence; hits give high values; 0 = fully inhibited enzyme, 1 = untreated enzyme | activation factor at 5 µM | 96,000 tested, under 10 active;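 active = activation factor of at least 2 at 5 µM in the primary screen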
Numbers stand for hits; 0 = inactive; - = no result shown. Only some compounds are listed: those with a hit (about 28% of all), similar ones and a draw of the others.

SMILES	CYP2C9 activ	CD11b adhes inh	CD11b adhes enh	CYP2C9 inhib	CYP2C19 inh	CYP2C19 act
CCCCNS(=O)(=O)c1ccc2c(c1)oc(=O)n2CC(=O)OCC	0	0	0	72	0	0
O=C(CN1CCN(c2ccccn2)CC1)Nc1ccc(Oc2ccccc2)cc1	0	-	-	53	0	0
O=C(CNC(=O)c1cccc(OC(F)F)c1)OCc1cc(=O)n2cc(Br)ccc2n1	-	0	0	-	-	-
Cc1sc2nc(CN(Cc3cccs3)C(=O)NC3CCCCC3)[nH]c(=O)c2c1C	0	0	0	96	97	0
COC(=O)[C@H](CCSC)NC(=O)Nc1ccc(C)c(C)c1	0	0	0	0	62	0
COc1cccc(C2(O)CCN(C(=O)C3CCC3)CC2)c1	0	0	0	0	64	0
Cc1cc(C)c(C#N)c(SCC(=O)N2CCCCC2)n1	0	0	0	0	53.5	0
CC1CCN(C(=O)COC(=O)c2cc(Cl)cc(Cl)c2N)CC1	2.3	0	0	0	0	0
Cc1c(CN(C)C(=O)CSc2nc(-c3ccco3)cc(C(F)(F)F)n2)cnn1C	0	0	0	0	0	0
COc1cc2cc(C(=O)O)[nH]c2c(OC)c1OC	0	0	0	0	0	0
Cc1cc(=O)n2nc(-c3ccc(C(F)(F)F)cc3)sc2n1	0	0	0	0	0	0
O=C(c1ccc(Br)o1)N1CCN=C1SCc1cccnc1	0	0	0	64.2	89.0	0
CCn1c2ccccc2c2cc(NC(=O)CSc3nnc(-c4cccc(C)c4)o3)ccc21	0	0	0	64	63	0
O=C1c2[nH]nc(-c3ccccc3O)c2C(c2ccc(F)cc2)N1Cc1ccco1 (centres undefined)	0	0	0	97	84	0
O=C1NCC(c2ccccc2)C1C(=O)N/N=C\c1ccc(-c2ccc(Cl)c(Cl)c2)o1 (centres undefined)	0	0	0	67.3	0	0
CCOc1ccc(S(=O)(=O)NCCCN2CCOCC2)cc1	0	0	0	0	0	0
NC(=O)CSc1nc2scc(-c3ccc(Cl)cc3)c2c(=O)n1Cc1ccccc1	-	0	0	-	-	-
Cc1cccc(OCCNc2nc3c(c(=O)n(C)c(=O)n3C)n2C)c1	0	-	-	0	0	0
COc1cccc(NS(=O)(=O)c2ccc(OC)c(OC)c2)c1	0	0	0	0	100	0
N#Cc1c(N)nc(SCC(=O)NCc2ccc3c(c2)OCO3)c(C#N)c1-c1cccs1	0	0	0	74	0	0
CCOC(=O)c1c(NC(=O)c2ccccc2Br)sc2c1CCc1ccccc1-2	0	0	0	0	0	0
COc1nc(C)nc2c1sc(=S)n2C	0	0	0	0	0	0
Cc1ccc(NCc2ccccc2O)cc1	0	0	0	0	66	0
COC(=O)c1c(C)[nH]c(C(=O)OCC(=O)NCC(C)C)c1C	0	0	0	0	0	0
COc1ccc(Cn2c(CCCO)nc3ccccc32)cc1OC	0	0	0	59	91	0
Fc1ccc(-c2nn3c(C4COc5ccccc5O4)nnc3s2)cc1 (centres undefined)	0	0	0	0	0	0
CC1=C(C#N)C(Nc2ccc(C)cn2)(C(F)(F)F)C(=O)N1 (centres undefined)	0	0	0	0	89.1	0
COc1ccc(C(=O)NCCc2c[nH]c3ccccc23)cc1S(=O)(=O)N1CCOCC1	0	0	0	60.6	0	0
CN(CCC#N)C(=O)CSc1ncnc2sc(-c3ccccc3)cc12	0	0	0	50.5	0	0
Cc1noc(/C=C/N(C)C)c1S(=O)(=O)N1CCN(c2ccccc2)CC1	0	0	0	0	0	0
